# G6PDH CS – L. mesenteroides G6PDH inhibitors, counter-screen for G6PDH-coupled screening assays, biochemical, Leuconostoc mesenteroides enzyme; actives 0.12% (n = 200,000); Purified L. mesenteroides G6PDH, diaphorase/resazurin coupled fluorescence, 45 min; inhibition, % at 5 µM; glucose-6-phosphate dehydrogenase [Leuconostoc mesenteroides]; in the data active = inhibition above about 50%
# PHOSPHO1 block – PubChem AID 1565; inhibition, % at 13.3 µM; recombinant PHOSPHO1, absorbance phosphatase assay; actives 1.1% (n = 290,000); Phosphoethanolamine/phosphocholine phosphatase (Homo sapiens), Q8TCT1; in the data active = inhibition above about 60%
# HDAC3 inh – HDAC3 deacetylase inhibitors, primary screen, biochemical, fluorescence, cell-free homogeneous | Histone deacetylase 3 (Homo sapiens), O15379 | recombinant HDAC3, fluorogenic peptide/trypsin coupled | inhibition, % at 8.3 µM | actives 0.15% (n = 320,000); in the data active = inhibition above about 26%, passing the limit was not always enough; inconclusive = no clear call, values can overlap the other calls
# SUMO HTRF inh – inhibitors of in vitro SUMOylation cascade, primary screen, biochemical, HTRF, uHTS; HTRF SUMOylation assay, SAE1/SAE2 + UBC9; actives 0.36% (n = 290,000); inhibition, % at 35 µM; SUMO-conjugating enzyme UBC9 (Homo sapiens), P63279; AID 2006, 2009; in the data active = inhibition above about 50%, passing the limit was not always enough; inconclusive = no clear call, values can overlap the other calls
# p97 inhibitor – inhibitors of human p97 ATPase, primary screen, biochemical | Transitional endoplasmic reticulum ATPase (Homo sapiens), P55072 | recombinant p97 ATPase, Kinase-Glo ATP luminescence, 3 h | inhibition, % at 8 µM | actives 0.42% (n = 220,000); in the data active = inhibition above about 15%
# Target sequence (P55072 whole entry, looked up): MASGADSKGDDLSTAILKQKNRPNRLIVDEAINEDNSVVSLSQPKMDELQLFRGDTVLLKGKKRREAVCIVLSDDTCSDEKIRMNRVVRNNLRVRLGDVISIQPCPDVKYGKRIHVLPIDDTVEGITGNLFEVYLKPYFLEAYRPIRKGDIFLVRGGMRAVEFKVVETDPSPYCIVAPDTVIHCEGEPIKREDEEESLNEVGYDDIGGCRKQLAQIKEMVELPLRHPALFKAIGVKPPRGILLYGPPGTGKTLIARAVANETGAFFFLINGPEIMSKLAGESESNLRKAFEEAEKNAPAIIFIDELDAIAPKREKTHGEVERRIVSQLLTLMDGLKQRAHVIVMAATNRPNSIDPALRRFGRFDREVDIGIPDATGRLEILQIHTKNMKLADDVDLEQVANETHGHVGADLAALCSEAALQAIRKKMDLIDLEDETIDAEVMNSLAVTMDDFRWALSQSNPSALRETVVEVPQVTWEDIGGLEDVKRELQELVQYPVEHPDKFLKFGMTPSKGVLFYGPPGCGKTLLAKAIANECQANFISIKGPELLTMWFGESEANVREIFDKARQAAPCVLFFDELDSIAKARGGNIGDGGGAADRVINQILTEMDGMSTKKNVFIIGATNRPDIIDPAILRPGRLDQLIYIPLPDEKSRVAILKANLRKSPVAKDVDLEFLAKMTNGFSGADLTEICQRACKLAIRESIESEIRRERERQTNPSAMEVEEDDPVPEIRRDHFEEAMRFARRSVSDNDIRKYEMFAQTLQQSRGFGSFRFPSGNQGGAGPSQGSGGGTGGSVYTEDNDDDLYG
# PfM18AAP inh – PfM18AAP inhibitors, malaria aminopeptidase, primary screen, biochemical, QFRET, recombinant enzyme | M18 aspartyl aminopeptidase (Plasmodium falciparum 3D7) | inhibition, % at 7.35 µM | actives 1.2% (n = 290,000) | AID 1822, 2009 | H-Glu-NHMec fluorogenic cleavage;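 active = inhibition above the campaign mean inhibition over all tested compounds plus 3 SD, cut at about 28% in these data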
# Numbers stand for hits; - = inactive; ? = inconclusive; . = no result shown. Only some compounds are listed: those with a hit (about 2.5% of all), similar ones and a draw of the others.
SMILES,G6PDH CS,PHOSPHO1 block,HDAC3 inh,SUMO HTRF inh,p97 inhibitor,PfM18AAP inh
C=CCn1c(N)c(C(=O)NCCC2=CCCCC2)sc1=S,-,77,-,-,-,-
COc1ccc(S(=O)(=O)Nc2cc(C(C)C)c(O)cc2C)cc1,-,-,-,-,-,-
CCC1C(=O)NCCN1C(=O)c1cccc(OC2CCN(S(=O)(=O)N(C)C)CC2)c1 (configuration not stated),.,64,-,.,.,-
Nc1nnc(-c2cc3c(ccc4ccccc43)oc2=O)s1,-,-,.,66,-,-
O=C(CSc1ncc(-c2ccccc2)[nH]1)Nc1ccccc1,-,-,-,-,-,-
Cc1cc(C(=O)O)c(CSCc2cc(C(=O)O)oc2C)o1,-,76,-,-,-,-
Cc1cc(=S)[nH]c2c(C)cccc12,-,98,-,-,-,33
CCn1c(COc2cccc(C)c2)nnc1SCC(=O)CC(=O)Nc1ccccc1OC,-,93,-,-,-,-
CS(=O)(=O)N1CCC(Oc2ccccc2C(=O)N2CCNC(=O)C2)CC1,-,-,-,-,-,-
CCC(=O)N(CC)C1=C(O)c2ccccc2C(=O)C1=O,52,-,-,-,-,-
COc1ccc(CC(=O)Nc2cccc(SC)c2)cc1OC,-,-,.,-,-,-
CCCCn1c(N)c(N(CCOC)C(=O)Cn2c(=O)oc3ccccc32)c(=O)[nH]c1=O,.,.,-,.,.,.
Cc1ccc(NC(=O)C(=O)NCCN2CCN(S(C)(=O)=O)CC2)cc1C,-,61,-,-,-,-
O=c1c2c3n(c(=S)nc2[nH]n1-c1ccccc1)CCCCC3,-,82,-,-,-,-
COc1ccc(C(=O)Oc2ccc[nH]c2=O)cc1,.,-,-,-,-,-
CSc1nc(SCCO)c2sc3nc(-c4ccco4)c4c(c3c2n1)CC(C)(C)OC4,-,76,.,-,-,-
CC(C)(C)c1cn(-c2ccc(Cl)cc2)c(=S)[nH]1,-,73.8,-,-,-,-
O=C(Nc1ccc2nc(-c3ccco3)c(-c3ccco3)nc2c1)N1CCN(c2ccccn2)CC1,-,98,.,-,-,-
CCN=c1scc(-c2ccco2)n1/N=C/c1ccc(O)cc1,-,80,-,-,-,-
Cc1ccc(C2CC(=O)NC(SCc3ccccc3)=C2C#N)cc1 (configuration not stated),-,-,-,-,-,-
C=CCn1c(=O)/c(=C2/SC(C)=C(C)N2CC)s/c1=C1/C(=O)N(CC)C(=S)N1c1ccccc1,-,100,-,-,-,-
COCCCNC(=S)NC1CC2CCCC(C1)N2Cc1cccs1 (configuration not stated),-,69,-,-,-,-
COc1cc(-c2nc(-c3ccc(Br)o3)no2)cc(OC)c1OC,-,-,-,-,19.0,-
CCN1/C(=C/c2ccc3cc(C)ccc3[n+]2CC)Sc2cc(C)c(C)cc21,-,-,.,-,-,-
O=C(O)c1ccccc1N/N=C/c1cc(Br)cc(Br)c1O,.,-,-,-,-,-
SMILES,G6PDH CS,PHOSPHO1 block,HDAC3 inh,SUMO HTRF inh,p97 inhibitor,PfM18AAP inh
CCN(CC)CCNC(=O)CCCCn1c(=S)[nH]c2c([nH]c3ccc(OC)cc32)c1=O,-,95,.,-,-,-
CCC1(C)Cc2c(sc3c2c2ncnn2c2nnc(SCC(=O)NCc4ccco4)n32)CO1 (configuration not stated),-,65,-,-,-,-
COc1ccc(N2C(=O)C(Cl)=C(Nc3ccccc3O)C2=O)cc1,-,69.5,-,-,-,28.9
COc1cccc(-n2sc3c(c2=S)-c2cc(OC)ccc2NC3(C)C)c1,-,87.9,?,-,-,-
O=C(c1ccc2oc(CCc3ccccc3)nc2c1)N1CC[C@H](O)C1,.,-,-,-,.,-
O=C(Nc1sc2c(c1C(=O)NC1CC1)CCCCCC2)c1ccco1,-,-,-,-,-,-
O=S(=O)(c1ccccc1)c1nc(-c2ccco2)oc1NCc1cccnc1,-,68,-,-,-,-
Cc1ccc(-n2nc3ccc(N)cc3n2)c(C)c1,.,-,-,50,.,-
Cc1cc2[nH]c(=O)c(=O)[nH]c2cc1S(=O)(=O)Nc1cccc(C)c1C,.,-,-,-,.,-
Cn1cc(C(=O)NC2CCCCC2)c(=O)c2cc(S(=O)(=O)N3CCOCC3)ccc21,.,-,-,-,.,-
O=C(CN1C(=O)NC2(CCSC2)C1=O)N1CCN(c2ccc(F)cc2)CC1 (configuration not stated),-,99.0,-,-,-,-
CN(C(=O)CN1C(=O)S/C(=C\c2ccc(Cl)cc2)C1=O)C1CCS(=O)(=O)C1 (configuration not stated),.,-,-,-,.,-
NS(=O)(=O)c1ccc(Nc2nc3ccccc3nc2NS(=O)(=O)c2cccc([N+](=O)[O-])c2)cc1,-,-,-,-,-,-
COc1ccccc1C1=NNC(=Nc2cccc(S(=O)(=O)N(C)C)c2)SC1,-,-,-,-,-,-
CCOC(=O)c1c(/N=C/C2=C(O)CCCC2=O)sc(C)c1C,-,-,-,-,-,-
CCOC(=O)N1CCN(C(=O)CSC2=NS(=O)(=O)c3cc(F)ccc3N2)CC1,.,.,-,.,.,.
COc1ccc(-c2nn(-c3ccccc3)cc2/C=N/N2C(=O)CSC2=S)cc1,-,-,-,-,-,-
O=C(O)CC(Cn1[nH]nnc1=S)c1ccccc1 (configuration not stated),-,94,-,-,-,-
CCOc1cc(C(c2c(C)[nH][nH]c2=O)c2c(C)[nH][nH]c2=O)cc(Br)c1OC,.,-,-,-,.,30.4
COc1ccc(C(=O)c2c(C(F)(F)F)oc3c2C(=O)c2ccccc2C3=O)cc1,54,97,-,-,-,-
COc1ccc(C(=O)NC(=S)NNC(=O)c2ccco2)cc1,.,-,-,-,.,-
Cc1ccc2oc(=O)c(/C=C(\O)c3sc(C)nc3C)nc2c1,-,-,.,-,-,29
CCOC(=O)CN(C(=O)CSc1nnc(COc2ccc(OC)cc2)n1C)c1ccccc1,-,74,-,-,-,-
O=C1CN(C(=O)COC(=O)CCC(=O)c2ccc(F)cc2)c2ccccc2N1,.,.,-,.,.,.
CCOC(=O)C1(CC)NC(c2ccc(OC)c(OC)c2)C2C(=O)N(c3cccc(C(C)=O)c3)C(=O)C21 (configuration not stated),.,-,-,-,.,-
